High-throughput results (PubChem)
aSyn 5UTR act: Activators via SNCA 5'UTR binding, MLPCN. alpha-synuclein 5'UTR reporter, activators screen. activity score, % (tested at 7.5 µM), hits read low. hit rate 7.1% among 300,000; in the data active means activity score below about -60%
Active calls of the source: *. A selection follows.

SMILES	aSyn 5UTR act
CN(C)c1ccc(/C=C/c2nnnn2-c2ccccc2)cc1	-156.7*
CC(=O)Nc1ccc(/C=C/c2nc3ccccc3[nH]c2=O)cc1	-82.6*
Cc1ccc2nc(/C(C#N)=C\c3ccc(N4CCOCC4)o3)[nH]c2c1	-231.3*
Cn1ncc([N+](=O)[O-])c1C(=O)Nc1ccc(-c2nc3ccccc3[nH]2)cc1	-158.9*
O=C(Nc1cccc(Cl)c1)c1ccc2ncsc2c1	-266.2*
Cc1ccc(N=Nc2c(O)ccc3n[nH]nc23)cc1	-196.2*
Nc1ccc(-c2nc3ncccc3o2)c(O)c1	-175.5*
CN(C)C(CNC(=O)c1ccc(C2SCCS2)cc1)c1ccccc1 (stereo not given)	-99.5*
N#Cc1nc(COc2cccc(Cl)c2)oc1NCc1ccco1	-105.3*
Cc1ccc2nc(SCC(=O)c3ccc(O)cc3O)[nH]c2c1	-220.2*
C=CCn1cccc(/C=C/C(=O)c2ccc(C(C)(C)C)cc2)c1=S	-74.4*
O=C(N/N=C/c1ccc[nH]1)c1ccc(Cl)cc1	-121.0*
O=C(Nc1ccc(-n2ccc(C(F)(F)F)n2)cc1)Nc1cccc(Cl)c1	-81.0*
COc1ccc(-c2cc(=NC(CC(C)C)C(=O)O)c3cc(C)ccc3o2)cc1 (stereo not given)	-152.9*
C[n+]1c(/C=C/c2ccc(O)cc2)ccc2ccccc21	-171.8*
Cc1nnc2sc(-c3ccc(N(C)C)cc3)nn2c1=O	-76.3*
Cc1nc2nc(-c3cccs3)[nH]c2cc1Br	-148.9*
COc1cc(C)c(C(C)C)cc1S(=O)(=O)n1cnc(C)c1	64.3
N#CCc1nc(CSc2nc3ccccc3s2)cs1	-115.7*
C/C(=C\C(=O)c1ccccc1)Nc1ccc2c(c1)OCO2	-115.0*
CSc1nc2ccc(NC(=O)c3ccc(F)c(F)c3)cc2s1	-142.9*
Nc1nc2ccccc2n1C(=O)CCc1ccccc1	-62.8*
CC(=O)N1CCN(c2ccc(NC(=O)c3ccccc3)cc2)CC1	-105.6*
COc1ccc(-c2nc3ccc(C)cn3c2NCc2ccc3c(c2)OCO3)cc1	-119.2*
CC(=O)Nc1ccc2nc(-c3ccccn3)[nH]c2c1	-158.2*
SMILES	aSyn 5UTR act
CSc1ccc(N2C(=O)NC3(CCCCC3)C2=O)cc1	-111.1*
O=C(Nc1cccnc1)Nc1ccc(Br)cc1Cl	-68.1*
CC(=O)Nc1ccc(NC(=S)NC(=O)c2cc3ccccc3o2)cc1	-70.5*
COc1cccc2[nH]c(=O)c(-c3ccccc3)cc12	-136.4*
CCOc1ccccc1-n1c(SCC(=O)Nc2ccc(CC)cc2)nc2n[nH]c(C)c2c1=N	83.6
N/C(Cc1nc(-c2ccc(Br)cc2)cs1)=N\O	-95.8*
CCc1ccc2nc(NC(=O)CCCc3cccs3)sc2c1	-81.2*
O=C(NNc1cccc(Cl)n1)c1ccc(Cl)cc1Cl	-80.7*
O=[N+]([O-])c1ccc(-c2ncc(-c3ccc(Br)cc3)o2)cc1	-194.9*
COCC(=O)Nc1c(C(=O)Nc2ccc3c(c2)OCO3)oc2ccccc12	-116.7*
CCOC(=O)C1(CCOc2ccccc2)CCN(Cc2ccc(O)c(Cl)c2)CC1	108.4
CC1CCCN(S(=O)(=O)c2ccc(C(=O)Nc3nnc(-c4ccccc4Cl)o3)cc2)C1 (stereo not given)	77.9
Clc1cccc(/C=N/Nc2ncnc3ccccc23)c1	-197.9*
COc1ccccc1-c1nc(-c2ccc(C)nc2OC)no1	-113.6*
COc1ccc(/C(C)=N/N2C(=O)c3ccccc3NC2c2ccc(O)c(OC)c2)cc1 (stereo not given)	-65.7*
NNC(=O)c1[nH]c2ccccc2c1-c1ccccc1	95.7
COc1ccc(NC(=S)N/C(=N/CS(=O)(=O)c2ccccc2)c2ccccc2)cc1	-89.5*
Cc1ccc2nc(NC(=O)Cc3cccs3)sc2c1	-165.9*
O=C(c1ccc(Br)o1)N1CCc2ccccc21	-154.4*
CSc1nnc2c(n1)c(C)nn2-c1ccc(C)cc1	-179.7*
O=C(Nc1ccccc1Cl)c1cc(=O)c2ccccc2o1	-144.4*
Cc1ccc(C(=O)COc2ccccc2N2C(=O)c3ccccc3C2=O)cc1	-127.5*
COc1ccc(C(=O)Nc2cccc(OC(=O)c3ccco3)c2)cc1	-112.6*
Cc1nc2c(ccc3nc(NC(=O)C4CC4)sc32)s1	-121.0*
O=C1CN(c2nc(-c3cccs3)nc3sc4c(c23)CCCC4)CCN1	-109.3*
SMILES	aSyn 5UTR act
O=C(O)c1ccc(N=NNc2cccc([N+](=O)[O-])c2)cc1	-106.6*
CC(=O)Nc1ccc(N/C=C/C(=O)c2ccc(Br)cc2)cc1	-94.7*
CC1Cc2ccccc2N1C(=O)CSc1ncc(-c2ccc(F)cc2)n1C (stereo not given)	-125.6*
COc1cccc(C(=O)NCC(=O)N2CCC(C)CC2)c1	-115.0*
O=C(NNC(=S)NC(=O)c1sc2ccccc2c1Cl)c1ccc(Cl)cc1	-67.0*
COc1ccccc1C(=O)NNC(=S)NC(=O)c1cccs1	73.2
O=C(Nc1ccccc1F)c1ccc(CSc2ccccc2)o1	-69.5*
COc1ccc(CC(=O)Nc2cccc(-c3nnc(-c4cccc(C)c4)o3)c2)cc1OC	-187.4*
CC1CCc2nc(NC(=O)c3ccco3)sc2C1 (stereo not given)	88.1
C/C(=N\NC(=O)c1cccs1)c1ccc2c(c1)OCO2	-74.2*
Cc1ccc(-c2cc3c(nn2)-c2ccccc2C3=O)cc1	86.5
Cc1occc1-c1nnc(SCC(=O)Nc2ccccn2)o1	-114.9*
COc1ccc(CCN2CC(C(=O)NCCc3ccccc3)CC2=O)cc1OC (stereo not given)	-97.3*
Cc1nc(N)sc1N=Nc1ccc(Br)cc1	-253.9*
Cc1ccccc1OCCOc1cccc(/C=N/NC(=O)Cc2nnc(N)s2)c1	-84.2*
